Over roughly 8,300 sequences, “log2 fold change of degron read counts, EGFP-low vs EGFP+ sorted cells (limma voom), compound-induced degradation” has its median near -1.1; the highest 2% begin near 3.2. The entries come from a sample that favours the highest values as a whole.
T1: CRBN, Q96SW2
T1 chain: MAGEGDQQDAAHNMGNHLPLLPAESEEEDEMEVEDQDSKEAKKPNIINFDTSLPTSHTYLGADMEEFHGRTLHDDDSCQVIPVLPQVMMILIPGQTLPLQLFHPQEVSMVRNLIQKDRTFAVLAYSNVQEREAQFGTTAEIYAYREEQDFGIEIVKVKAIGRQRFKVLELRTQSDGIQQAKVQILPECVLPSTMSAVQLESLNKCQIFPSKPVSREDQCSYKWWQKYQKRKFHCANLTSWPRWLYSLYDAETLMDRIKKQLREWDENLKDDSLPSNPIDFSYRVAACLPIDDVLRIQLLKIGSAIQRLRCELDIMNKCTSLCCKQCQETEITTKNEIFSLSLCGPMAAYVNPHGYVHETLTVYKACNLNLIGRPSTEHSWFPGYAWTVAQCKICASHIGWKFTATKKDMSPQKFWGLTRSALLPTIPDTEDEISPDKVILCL


Target: T1, CRBN, Q96SW2
Experiment: log2 fold change of degron read counts, EGFP-low vs EGFP+ sorted cells (limma voom), compound-induced degradation; higher = more compound-induced degradation of the degron-EGFP fusion; degrons are variants of IKZF1/3 zinc finger 2; compound dose not given here
Conditions: Jurkat, 18 h
[1] = compound: compound 19 (5-tert-butyl-thalidomide)
[2] = compound: compound 22 (5-morpholino-thalidomide)
[3] = compound: compound 33 (diphenyl IMiD analogue)
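Further: pooled lentiviral library of zinc finger degron-EGFP fusions in mCherry-positive Jurkat cells, FACS-sorted after compound exposure, with degron abundance counted by next-generation sequencing.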

| Sequence | log2 fold change of degron read counts [1] | log2 fold change of degron read counts [2] | log2 fold change of degron read counts [3] | log2 fold change of degron read counts (compound: thalidomide) |
| --- | --- | --- | --- | --- |
| FNCSVCGHVFTQKGNLLRHIKL [46F_47N_49S_50V_52G_53H_54V_55F_67L_, Q9UKT9] | -2.33 | -2.79 | -2.91 | -2.16 |
| FGCDICGALFTQKGNLLRHIKL [46F_47G_49D_50I_52G_53A_54L_55F_67L_, Q9UKT9] | 0.711 | -0.455 | 0.626 | -1.25 |
| FECPICGREFTQKGNLLRHIKL [46F_47E_49P_50I_52G_53R_54E_55F_67L_, Q9UKT9] | -3.21 | -2.49 | -0.551 | 0.22 |
| FFCDVCGAMFTQKGNLLRHIKL [46F_47F_49D_50V_52G_53A_54M_55F_67L_, Q9UKT9] | 1.26 | 0.949 | -0.289 | -2.16 |
| LCCPICGFECTQKGNLLRHIKL [46L_47C_49P_50I_52G_53F_54E_55C_67L_, Q9UKT9] | 0.863 | 1.38 | 1.36 | 2.2 |
| LVCEICGFCCTQKGNLLRHIKL [46L_47V_49E_50I_52G_53F_54C_55C_67L_, Q9UKT9] | 1.06 | 1.69 | 1.86 | 2.44 |
| LWCEICGFCCTQKGNLLRHIKL [46L_47W_49E_50I_52G_53F_54C_55C_67L_, Q9UKT9] | 2.9 | 3.31 | 2.14 | 0.752 |
| LSCEICGFCCTQKGNLLRHIKL [46L_47S_49E_50I_52G_53F_54C_55C_67L_, Q9UKT9] | 1.68 | 1.58 | 0.957 | 0.73 |
| LCCEICGFCCTQKGNLLRHIKL [46L_47C_49E_50I_52G_53F_54C_55C_67L_, Q9UKT9] | 0.944 | 0.646 | 1.13 | 1.21 |
| LYCEICGFCCTQKGNLLRHIKL [46L_47Y_49E_50I_52G_53F_54C_55C_67L_, Q9UKT9] | 3.35 | 3.28 | 3.07 | 1.36 |
| LACEICGFCCTQKGNLLRHIKL [46L_47A_49E_50I_52G_53F_54C_55C_67L_, Q9UKT9] | 2.01 | 0.96 | -0.0283 | -0.106 |
| LFCEICGFCCTQKGNLLRHIKL [46L_47F_49E_50I_52G_53F_54C_55C_67L_, Q9UKT9] | 3.37 | 3.39 | 2.01 | 1.32 |
| LNCEICGFCCTQKGNLLRHIKL [46L_47N_49E_50I_52G_53F_54C_55C_67L_, Q9UKT9] | 0.295 | -0.862 | -1.01 | -0.716 |
| LDCEICGFCCTQKGNLLRHIKL [46L_47D_49E_50I_52G_53F_54C_55C_67L_, Q9UKT9] | -1.71 | -2.74 | -1.75 | -1.36 |
| FNCNICGACFTQKGNLLRHIKL [46F_47N_49N_50I_52G_53A_54C_55F_67L_, Q9UKT9] | 0.853 | -0.00319 | 0.551 | -0.352 |
| FTCSVCGHAFTQKGNLLRHIKL [46F_47T_49S_50V_52G_53H_54A_55F_67L_, Q9UKT9] | -2.6 | -3.26 | -2.56 | -2.32 |
| FMCNQCGAIFTQKGNLLRHIKL [46F_47M_49N_50Q_52G_53A_54I_55F_67L_, Q9UKT9] | -1.99 | -2.22 | -1.03 | -1.47 |
| FECPICGHRFTQKGNLLRHIKL [46F_47E_49P_50I_52G_53H_54R_55F_67L_, Q9UKT9] | -2.87 | -2.87 | -1.63 | -0.824 |
| LHCEICGFCCTQKGNLLRHIKL [46L_47H_49E_50I_52G_53F_54C_55C_67L_, Q9UKT9] | 1.84 | 1.64 | 1.25 | 0.874 |
| FYCEICGRTFTQKGNLLRHIKL [46F_47Y_49E_50I_52G_53R_54T_55F_67L_, Q9UKT9] | 0.432 | 1.09 | 0.33 | -1.02 |
| FYCNQCGHVFTQKGNLLRHIKL [46F_47Y_49N_50Q_52G_53H_54V_55F_67L_, Q9UKT9] | -2.11 | -2.08 | -2.48 | -1.76 |
| FHCPVCGAFFTQKGNLLRHIKL [46F_47H_49P_50V_52G_53A_54F_55F_67L_, Q9UKT9] | 0.94 | 0.598 | 1.1 | -0.224 |
| FRCEICGAYFTQKGNLLRHIKL [46F_47R_49E_50I_52G_53A_54Y_55F_67L_, Q9UKT9] | -0.965 | -0.721 | 0.747 | 1.98 |
| FACEICGAYFTQKGNLLRHIKL [46F_47A_49E_50I_52G_53A_54Y_55F_67L_, Q9UKT9] | 3.17 | 1.39 | 0.71 | 0.202 |
| FGCEICGAYFTQKGNLLRHIKL [46F_47G_49E_50I_52G_53A_54Y_55F_67L_, Q9UKT9] | 1.74 | 0.231 | 2.58 | 0.883 |
| FICEICGAYFTQKGNLLRHIKL [46F_47I_49E_50I_52G_53A_54Y_55F_67L_, Q9UKT9] | -0.272 | 1.41 | 2.34 | 2.12 |
| FYCEICGAYFTQKGNLLRHIKL [46F_47Y_49E_50I_52G_53A_54Y_55F_67L_, Q9UKT9] | 3.25 | 2.89 | 2.12 | 0.307 |
| FWCEICGAYFTQKGNLLRHIKL [46F_47W_49E_50I_52G_53A_54Y_55F_67L_, Q9UKT9] | 3.24 | 2.92 | 1.88 | 0.14 |

— the supplement of paper PMC12645437, “Orthogonal IMiD-Degron Pairs Induce Selective Protein Degradation in Cells” (ACS Chemical Biology, 2025)
